From PubChem
An excerpt weighted towards active compounds, which were near 19% of everything screened.
Pf growth 48h: Primary qHTS for delayed death inhibitors of the malarial parasite plastid, 48 hour incubation; AID 504832, 2011; Potency, µM (doses to about 28.7 µM), for inactives: at the highest dose activity change, negative = inhibition, most hits filed as inhibitors; P. falciparum luciferase growth in erythrocytes, 48 h; 310,000 tested, 5.9% active; further: potency means the concentration at half of the fitted maximal effect; on the % scale 0 is the no-effect control and ±100 the full control effect
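Firefly luciferase activity from engineered P. falciparum reports growth; inhibitors lower the luminescent signal. Cultures contained 2% hematocrit erythrocytes at 0.1% final parasitemia.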
Pf growth 96h: Primary qHTS for delayed death inhibitors of the malarial parasite plastid, 96 hour incubation; P. falciparum luciferase reporter growth, 96 h; Potency, µM (highest dose often 28.7 µM), without a hit: at the top dose activity change, negative = inhibition, hits mostly inhibitors; 320,000 tested, 6.9% active; further: potency means the concentration at half of the fitted maximal effect; on the % scale 0 is the no-effect control and ±100 the full control effect
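Cell-based qHTS: luciferase-tagged P. falciparum in erythrocytes (2% hematocrit, 0.05% parasitemia final) incubated with compounds for 96 hours, 37 C, 5% CO2; luciferase detection reagent then added and luminescence measured.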
Shiga inhibitor: A qHTS for Small Molecule Inhibitors of Shiga Toxin. inhibition, % at 38.7 µM. 290,000 tested, 9.2% active. Vero cells, Shiga toxin protein synthesis inhibition reporter; in the data active means inhibition mostly above about 28%, no sharp cut-off; inactive means mostly below about 43%; further: 0% is about no effect
AMA1-RON2 inh: qHTS for Inhibitors of AMA1-RON; Towards Development of Antimalarial Drug Lead: Primary Screen | AlphaScreen AMA1-biotinylated RON2 peptide binding | Plasmodium falciparum AMA1 (3D7) - RON2 peptide interaction | Potency, µM (doses to about 58.2 µM), for the others: at the highest dose activity change, negative = inhibition, most hits filed as inhibitors | 360,000 tested, 0.2% active | AID 720542, 2013;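 further: potency means the concentration at half of the fitted maximal effect; 0% = vehicle wells and -100% = peptide control; nearly all actives have a fitted effect of over 45% in size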
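AMA1 (3D7) with his tag at 25 nM final met compounds first, then biotinylated RON2 peptide at 25 nM; detection used donor plus acceptor beads, 10 µg/mL apiece, read by AlphaScreen after 30 min at room temperature.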
Cycloheximide cs: Cycloheximide Counterscreen for Small Molecule Inhibitors of Shiga Toxin | cell reporter, cycloheximide protein synthesis inhibition counterscreen | max response, % | 300,000 tested, 12% active; in the data active means max response mostly above about 13%, no sharp cut-off; inactive means mostly below about 14%; further: read at 38.3 µM for the half of the compounds with a filed dose; 0% is about no effect
SARS PLpro yeast: qHTS of Yeast-based Assay for SARS-CoV PLP; S. cerevisiae expressing SARS-CoV PLpro, growth rescue; Potency, µM (doses to about 32.9 µM), without a hit: at the top dose activity, positive = growth rescue, hits mostly activators; 330,000 tested, 0.19% active; AID 485353, 2010; calls by dose curve; further: potency means the concentration at half of the fitted maximal effect; 0% is about no effect; nearly all actives have a fitted effect of over 55% in size
The depositor's hits bear a star; i = inactive; u = inconclusive; x = not tested or not shown; [ ] = remark or other dose. Unless noted, the call rests on the fitted dose curve; in most records, active means well fitted curve in the direction sought with a large enough effect; inconclusive means small, poorly fitted or top-dose-only effect, or another doubt; inactive means no such curve, though single readings can be large; an effect the other way counts as inactive or inconclusive.

SMILES	Pf growth 48h	Pf growth 96h	Shiga inhibitor	AMA1-RON2 inh	Cycloheximide cs	SARS PLpro yeast
CCOC(=O)c1c(N)sc(C(=O)OCCOC)c1C	93%	152%	59*	-14%	35*	1%
COC(=O)c1[nH]c2cc(C)ccc2c1NC(=O)CN1CCOCC1	11%	-6%	-4	0%	-1	-1%
O=C1C(C=Nc2ccccc2O)=C(O)c2ccccc21	99%	u	51*	53%	32*	-25%
O=C1OC(c2ccccc2)(c2ccc3cc(O)ccc3c2)c2ccccc21 (stereo not drawn)	x	x	x	33%	x	x
O=C(Cn1cc([N+](=O)[O-])cn1)NCCc1nc2ccccc2[nH]1	19%	9.3µM*	11	98%	4	0%
COCCNC(=O)C1CCCN(C(=O)C2(c3ccc(Cl)cc3)CCCC2)CC1 (stereo not drawn)	x	x	x	1%	x	x
COc1ccc(Br)cc1/C=N/n1c(-c2ccccc2)n[nH]c1=S	-23%	85%	11	34%	3	1%
O=S1(=O)C2CC3C=CC2(O3)C(O)C(Cc2ccccc2)N1Cc1cccc(C(F)(F)F)c1 (stereo not drawn)	x	x	3	x	-4	x
COc1ccc(-c2csc3ncnc(N4CCN(c5cccc(OC)c5)CC4)c23)cc1	u	u	10	-17%	-2	-3%
Cc1cccc(-c2cc3nc4c(c(N5CCOCC5)n3n2)CCCC4)c1	u	75%	73*	16%	32*	-28%
COc1cc(/C=N/NC(=O)c2ccc(CSc3nc4ccccc4[nH]3)cc2)cc(OC)c1OC	u	0%	11	-4%	8	13%
COc1cccc(NC(=O)c2ccccc2N2C(=O)C3C4C=CC(C5CC45)C3C2=O)c1 (stereo not drawn)	-9%	-31%	-7	11%	-1	5%
Cc1noc(NS(=O)(=O)c2ccc(N/C=C/C(=O)c3cccnc3)cc2)c1C	7%	-9%	43*	-6%	16*	-7%
CN(C)c1ccc(C(=C2C=CC(=[N+](C)C)C=C2)c2c(O)c(S(=O)(=O)[O-])cc3cc(S(=O)(=O)O)ccc23)cc1	u	6µM*	x	x	x	x
COc1cccc(CC(=O)Nc2ccc(N3CCOCC3)c(S(=O)(=O)Nc3ccccc3OC)c2)c1	x	x	x	10%	x	x
COc1ccc(OC)c(-c2ccc(C(=O)O)o2)c1	x	x	i	x	16	x
CC1=CC(=C2N=C(c3ccccc3)OC2=O)C=C(C)O1	-13%	40%	10	-5%	16	0%
CCCCOC(=O)c1ccc(NC(=O)c2ccccc2OC)cc1	-13%	u	29*	27%	7	-28%
Cc1ccc(-c2nnc(CSc3nc4cc5c(cc4cc3C)OCO5)o2)cc1	9%	13µM*	-5	-2%	-5	4%
O=Nc1c(O)n(Cc2ccc(Cl)cc2Cl)c2ccccc12	u	8.3µM*	-20	11%	-2	-40%
C=CCc1c(C)nc(-c2ccccc2)nc1N/N=C/c1ccccc1	38%	u	-3	66%	-4	-29%
Cc1ccc(NC(=O)C(c2ccccc2)N2CCN(C(=O)c3ccco3)CC2)cc1Cl (stereo not drawn)	10µM*	u	x	-10%	x	5%
CCOC(=O)c1sc2nc3n(c(=O)c2c1C)CCC3	26%	37%	20	10%	-3	23%
CC(C)CC(c1nnnn1Cc1ccc2c(c1)OCO2)N1CCC(C(N)=O)CC1 (stereo not drawn)	-3%	37%	13	-9%	-3	1%
N#Cc1c(NCCN)nc(NCc2ccccc2)c2c1CCN(Cc1ccccc1)C2	9.3µM*	70%	-12	-8%	-7	-1%
SMILES	Pf growth 48h	Pf growth 96h	Shiga inhibitor	AMA1-RON2 inh	Cycloheximide cs	SARS PLpro yeast
O=C(N/N=C/c1ccncc1)c1cc2ccccc2cc1O	15%	u	31*	83%	32*	1%
COc1cccc(OC)c1C(=O)Nc1ccc(S(=O)(=O)Nc2ncccn2)cc1	-1%	240%	5	2%	-2	-3%
O=C(c1ccccc1)c1ccc2nc(-c3ccc(NC(=O)c4ccccc4F)cc3)[nH]c2c1	u	32%	34*	-6%	12	-1%
COc1cc(NC(=O)c2ccnnc2)cc(C(=O)Nc2cccc(C(F)(F)F)c2)c1	9.3µM*	4.1µM*	11	-8%	1	0%
COc1ccccc1NC(=O)CSc1nnc(-c2ccccn2)n1Cc1ccco1	u	12µM*	13	1%	-5	12%
O=c1oc2ccccc2cc1-c1cn2cccnc2n1	212%	8%	103*	-9%	57*	-12%
COc1ccc([N+](=O)[O-])c(OC)c1C(=O)Nc1ccc(F)cc1F	18%	74%	5	10%	-3	0%
CCCN(CC(=O)NC(=O)NCc1ccccc1)CC(=O)Nc1ccc(F)c(F)c1F	x	x	x	166%	x	x
CCN(CC)S(=O)(=O)c1ccc(OC)c(NC(=O)Cc2cccs2)c1	-4%	20%	-11	-9%	32*	0%
Cc1ccc(NC(=O)COc2ccc(N(C)C(=O)C(C)(C)C)cc2)cc1S(=O)(=O)N1CCCCC1	x	x	x	-7%	x	-2%
CN(C)Cc1csc(Nc2ccc(C(F)(F)F)cn2)n1	x	x	x	90%	x	x
Cc1cccc(C(=O)NNC(=O)c2ccccc2Br)c1	26%	0%	17	54%	13	-1%
Cc1ccn2c(Nc3ccccc3)c(-c3ccccn3)nc2c1	2.1µM*	139%	21	40%	10	19%
Cc1cc(Cl)ccc1OCc1nc(-c2ccc(O)cc2)n[nH]1	-4%	x	29	10%	25	-10%
Cc1cc(C)cc(N(C(=O)c2ccccn2)C(C(=O)NC2CCCCC2)c2cccs2)c1 (stereo not drawn)	u	u	18	-2%	8	0%
Nc1nc(NCCCN2CCOCC2)nc(Nc2ccccc2F)c1[N+](=O)[O-]	u	u	-10	6%	0	0%
C/C(=N\NC(=O)C(C)Sc1ccccc1)c1ccc([N+](=O)[O-])cc1 (stereo not drawn)	-11%	9.3µM*	-7	1%	-3	7%
C=CCc1c(C)nc(-c2ccccc2)nc1Nc1ccccc1O	5.2µM*	u	9	2%	-2	-65%
CC1CC(C)CN(C(=O)C(C)N2CCN(S(=O)(=O)c3ccc(Br)s3)CC2)C1 (stereo not drawn)	x	x	x	-6%	x	-3%
CSc1ccc(CN2CCC(C)(Oc3cnc(Cl)c4ccccc34)C2)cc1 (stereo not drawn)	x	x	x	-26%	x	x
